# Reference: PubChem BioAssay (EPA / NIEHS)
# Values joined by “and” are separate entries in the source; they are usually repeats but may differ in a detail not shown here. Equal entries are not always repeated. Records with an inconclusive call do not appear. The source holds several records for some structures; these can differ, active in one and inactive in another. Active and inactive are the calls of the source. The calls were made as follows, unless noted: active = hit-call score of the fitted dose curve at least 0.9, where 1 is the maximum; inconclusive = response in the unintended direction; inactive = score below 0.9.
# Tests used:
# [1] = read-out: xenobiotic metabolism (CYP1A1), CYP1A1 (gene 1543); experiment: CLD_CYP1A1_6hr: CellzDirect (CLD) Gene Expression Assay for xenobiotic metabolism (CYP1A1) at 6 hours (AID 2283661);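 as to AC50: potency for transcript induction above DMSO vehicle baseline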
# Procedure, shortened: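 Read-out 6 h post-dose: qNPA chemiluminescent quantitation of transcript induction against 0.2% DMSO. Cells were cultured primary human hepatocytes from two separate donor preparations; phase-contrast morphology annotated apparent cytotoxicity.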
# [2] = Tanguay_ZF_120hpf_TR_legacy: (Legacy) Oregon State University Tanguay Lab 120 Hour Post-fertilization zebrafish Assay for Touch Response (AID 2283667)
# Procedure, shortened: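 Binary touch-response endpoint in larvae at 120 hpf after static waterborne exposure from embryo stage (28°C, 0.64% DMSO vehicle, 5 uM trimethyltin chloride as positive control); embryos dead at 24 or 120 hpf excluded; fitted as gain versus DMSO.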
# [3] = read-out: glucuronosyltransferase (UGT1A1), UGT1A1 (gene 54658); experiment: CLD_UGT1A1_6hr: CellzDirect (CLD) Gene Expression Assay for glucuronosyltransferase (UGT1A1) at 6 hours (AID 2283672)
# Procedure, shortened: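 UGT1A1 mRNA induction, read by quantitative nuclease protection assay, 6 h after dosing primary human hepatocytes (two donors, 0.2% DMSO vehicle). Gain of signal fitted relative to vehicle.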
# [4] = read-out: xenobiotic metabolism (CYP1A1), CYP1A1 (gene 1543); experiment: CLD_CYP1A1_24hr: CellzDirect (CLD) Gene Expression Assay for xenobiotic metabolism (CYP1A1) at 24 hours (AID 2283673);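 also: CYP1A1 mRNA level by quantitative nuclease protection with chemiluminescence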
# Procedure, shortened: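 Transcript levels were read at 24 h by qNPA chemiluminescence in human liver primary cells. Cells got daily fresh dosing at multiple concentrations (vehicle 0.2% DMSO). Induction fitted upward against DMSO; phase-contrast cytotoxicity annotated.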
# [5] = read-out: ABC Transporter (ABCB11), ABCB11 (gene 8647); experiment: CLD_ABCB11_6hr: CellzDirect (CLD) Gene Expression Assay for ABC Transporter (ABCB11) at 6 hours (AID 2283675);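 also: hits raise ABCB11 mRNA level so AC50 marks induction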
# Procedure, shortened: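 Read-out was ABCB11 mRNA gain of signal by quantitative nuclease protection assay, relative to 0.2% DMSO vehicle, 6 h post-dose. Cells were primary human hepatocytes from two donors, treated across multiple concentrations; phase-contrast cytotoxicity noted yes/no.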
# [6] = CLD_ACTIN_6hr: CellzDirect (CLD) Gene Expression Assay for Baseline Control (Actin) at 6 hours (AID 2283676);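 also: active means increased actin mRNA relative to DMSO vehicle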
# Procedure, shortened: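 Baseline actin transcript level measured by qNPA (S1 nuclease protection, chemiluminescence) in human hepatocyte cultures 6 h after chemical exposure; 0.2% DMSO vehicle as reference, cytotoxicity noted from morphology.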
# [7] = read-out: Cytochrome P450 2C19 (Homo sapiens) (UniProt P33261); experiment: CLD_CYP2C19_6hr: CellzDirect (CLD) Gene Expression Assay for xenobiotic metabolism (CYP2C19) at 6 hours (AID 2283678)
# Procedure, shortened: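 CYP2C19 transcript induction was quantified by quantitative nuclease protection assay with chemiluminescent read-out, 6 h after dosing. Cells were primary human hepatocytes from two donor preparations, given fresh dosing solutions daily in 0.2% DMSO vehicle. Activity was relative to DMSO.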
# [8] = CCTE_Padilla_ZF_144hpf_TERATOSCORE: (Legacy) CCTE's 144 Hour Post-fertilization zebrafish Assay Teratoscore, Padilla Lab (AID 2283679; active = hit-call score of the fitted dose curve at least 0.9, where 1 is the maximum; inactive = score below 0.9;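 as to AC50: zebrafish embryos with chorions exposed by immersion from 6-8 hpf to 5 dpf with daily renewal; teratogenicity score from eye scoring of death hatching and malformations at 144 hpf; higher score means more developmental defects relative to DMSO baseline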)
# Procedure, shortened: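 Larvae scored by eye at 144 hpf for death, hatching and malformations after a day in clean Hanks'. Before that, daily-renewed exposure at 80 uM (0.4% DMSO, 26C) from roughly 6-8 hpf through 5 dpf, 4 embryos per chemical.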
# [9] = read-out: HMG-CoA synthase (HMGCS2), HMGCS2 (gene 3158); experiment: CLD_HMGCS2_6hr: CellzDirect (CLD) Gene Expression Assay for HMG-CoA synthase (HMGCS2) at 6 hours (AID 2283682);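 also: actives raise HMGCS2 transcript above the 0.2% DMSO vehicle baseline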
# Procedure, shortened: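 HMGCS2 transcript induction read by quantitative nuclease protection with chemiluminescence, 6 h after dosing of primary human hepatocytes. Baseline was 0.2% DMSO vehicle; phase-contrast morphology gave a yes/no cytotoxicity annotation.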
# [10] = read-out: xenobiotic metabolism (CYP1A2), CYP1A2 (gene 1544); experiment: CLD_CYP1A2_24hr: CellzDirect (CLD) Gene Expression Assay for xenobiotic metabolism (CYP1A2) at 24 hours (AID 2283683)
# Procedure, shortened: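 CYP1A2 mRNA induction measured by quantitative nuclease protection (chemiluminescent) in human primary hepatocytes 24 h after multi-concentration chemical dosing with daily fresh solutions. DMSO (0.2%) baseline; positive-direction fitting; morphology-based cytotoxicity noted.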
# [11] = read-out: Cytochrome P450 2B6 (Homo sapiens) (UniProt P20813); experiment: CLD_CYP2B6_24hr: CellzDirect (CLD) Gene Expression Assay for xenobiotic metabolism (CYP2B6) at 24 hours (AID 2283686)
# Procedure, shortened: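 qNPA chemiluminescent measurement of mRNA at 24 hours in human primary hepatocyte cultures from two donor preparations, with daily fresh dosing and 0.2% DMSO vehicle as baseline. Morphology-based cytotoxicity flagged yes/no.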
# [12] = read-out: Cytochrome P450 2C19 (Homo sapiens) (UniProt P33261); experiment: CLD_CYP2C19_24hr: CellzDirect (CLD) Gene Expression Assay for xenobiotic metabolism (CYP2C19) at 24 hours (AID 2283687);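 also: activity means mRNA induction above DMSO vehicle baseline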
# Procedure, shortened: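 CYP2C19 mRNA was quantified by qNPA chemiluminescence after 24 h of daily dosing of cultured human primary hepatocytes from two donors; vehicle was 0.2% DMSO, and increases over DMSO baseline were fitted.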
# [13] = read-out: Cytochrome P450 2C9 (Homo sapiens) (UniProt P11712); experiment: CLD_CYP2C9_24hr: CellzDirect (CLD) Gene Expression Assay for xenobiotic metabolism (CYP2C9) at 24 hours (AID 2283688)
# Procedure, shortened: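 Induction of CYP2C9 mRNA was quantified by quantitative nuclease protection assay (chemiluminescence), gain of signal versus 0.2% DMSO vehicle, 24 h after dosing. Human primary hepatocytes (two donors) received fresh chemical daily at multiple concentrations; morphology-based cytotoxicity flagged yes/no.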
# [14] = read-out: Cytochrome P450 3A4 (Homo sapiens) (UniProt P08684); experiment: CLD_CYP3A4_24hr: CellzDirect (CLD) Gene Expression Assay for xenobiotic metabolism (CYP3A4) at 24 hours (AID 2283689)
# Procedure, shortened: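 CYP3A4 mRNA induction read by quantitative nuclease protection (chemiluminescence) 24 hr after dosing. Cultured human hepatocytes (two donor preparations) treated daily, vehicle 0.2% DMSO; phase-contrast morphology annotates cytotoxicity.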
# [15] = read-out: organic anion transporter (SLCO1B1), SLCO1B1 (gene 10599); experiment: CLD_SLCO1B1_24hr: CellzDirect (CLD) Gene Expression Assay for organic anion transporter (SLCO1B1) at 24 hours (AID 2283690)
# Procedure, shortened: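 SLCO1B1 mRNA induction read at 24 h by quantitative nuclease protection assay (chemiluminescence), analyzed against DMSO baseline. Human hepatocyte cultures from separate donors received fresh dosing solutions daily; vehicle 0.2% DMSO; cytotoxicity flagged by phase-contrast morphology.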
# [16] = read-out: Cytochrome P450 (CYP24A1_1), CYP24A1 (gene 1591); experiment: LTEA_HepaRG_CYP24A1_1: Life Technologies and Expression Analysis (LTEA) Assay for Cytochrome P450 (CYP24A1_1) using HepaRG (AID 2283671; active = hit-call score of the fitted dose curve at least 0.9, where 1 is the maximum; inactive = score below 0.9); conditions: mRNA level, 48 h; actives raise or lower the signal
# Procedure, shortened: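 Differentiated human HepaRG cells were exposed in duplicate for 48 h in serum-free induction medium to eight concentrations (top 100 uM, half-log steps, 0.5% DMSO). CYP24A1 mRNA was quantified by TaqMan qRT-PCR, normalized to ACTB, GAPDH and POLR2A, and fitted bidirectionally versus DMSO.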
# [17] = read-out: ABC Transporter (ABCB1), ABCB1 (gene 5243); experiment: CLD_ABCB1_24hr: CellzDirect (CLD) Gene Expression Assay for ABC Transporter (ABCB1) at 24 hours (AID 2283684)
# Procedure, shortened: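 ABCB1 mRNA induction versus 0.2% DMSO vehicle was read by qNPA chemiluminescence at 24 h. Cultured human hepatocytes from two donor preparations received daily fresh dosing, and phase-contrast cytotoxicity calls were annotated alongside the data.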
# [18] = tested on: Thyroperoxidase (TPO), gene 54314; experiment: CCTE_Simmons_AUR_rTPO: CCTE's Amplex UltraRed Assay for Thyroperoxidase (TPO) Inhibition, Simmons Lab (AID 2283662);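 as to AC50: potency for loss of signal meaning inhibition of peroxidase activity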
# Procedure, shortened: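 Rat thyroid microsomes (5 ug protein) were incubated with test compound (8 concentrations, 5 nM–87.5 uM final, 0.5% DMSO), 25 uM Amplex UltraRed and 300 uM H2O2 in 200 mM phosphate buffer for 30 min at 37C in the dark; fluorescence read at 544/590 nm.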
# Cytochrome P450 2C19 (Homo sapiens), sequence (P33261 whole entry, looked up): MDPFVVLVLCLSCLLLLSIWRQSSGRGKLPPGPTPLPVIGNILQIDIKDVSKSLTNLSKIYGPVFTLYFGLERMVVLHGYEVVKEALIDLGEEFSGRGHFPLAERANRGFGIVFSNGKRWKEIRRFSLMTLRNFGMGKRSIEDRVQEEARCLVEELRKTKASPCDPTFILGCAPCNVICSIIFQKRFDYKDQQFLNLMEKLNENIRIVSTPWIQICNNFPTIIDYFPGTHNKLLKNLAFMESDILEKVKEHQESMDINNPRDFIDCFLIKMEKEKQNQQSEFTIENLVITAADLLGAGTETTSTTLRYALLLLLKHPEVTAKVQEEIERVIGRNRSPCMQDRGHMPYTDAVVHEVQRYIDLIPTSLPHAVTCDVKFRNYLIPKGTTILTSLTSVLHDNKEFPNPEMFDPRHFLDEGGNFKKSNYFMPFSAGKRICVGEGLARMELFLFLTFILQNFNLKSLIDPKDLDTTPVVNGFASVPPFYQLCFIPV
# Cytochrome P450 3A4 (Homo sapiens), sequence (P08684 whole entry, looked up): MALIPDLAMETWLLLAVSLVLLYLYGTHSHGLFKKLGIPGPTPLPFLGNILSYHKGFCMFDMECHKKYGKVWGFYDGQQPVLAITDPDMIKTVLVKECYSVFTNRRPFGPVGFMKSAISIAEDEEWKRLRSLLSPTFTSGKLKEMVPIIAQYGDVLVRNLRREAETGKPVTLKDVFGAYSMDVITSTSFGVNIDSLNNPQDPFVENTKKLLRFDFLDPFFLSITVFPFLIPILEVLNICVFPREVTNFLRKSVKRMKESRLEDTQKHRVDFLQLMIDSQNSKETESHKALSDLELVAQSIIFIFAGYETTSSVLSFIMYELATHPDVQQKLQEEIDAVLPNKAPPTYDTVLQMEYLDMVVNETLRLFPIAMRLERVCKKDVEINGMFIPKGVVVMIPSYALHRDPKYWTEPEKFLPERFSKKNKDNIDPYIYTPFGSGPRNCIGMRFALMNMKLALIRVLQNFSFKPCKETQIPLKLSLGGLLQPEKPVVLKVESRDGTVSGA
compound,measurement,setting,value
COC(=O)c1ccccc1C(=O)OC,outcome,[1],inactive
same,outcome,[2],inactive
same,outcome,[3],inactive
same,outcome,[4],inactive
same,outcome,[5],inactive
same,outcome,[6],inactive
same,outcome,[7],inactive
same,outcome,[8],inactive
same,outcome,[9],inactive
same,outcome,[10],inactive
same,outcome,[11],inactive
same,outcome,[12],inactive
same,outcome,[13],inactive
same,outcome,[14],inactive
same,outcome,[15],inactive
CO/C=C(/C(=O)OC)c1ccccc1Oc1cc(Oc2ccccc2C#N)ncn1,AC50,[2],4.04 µM (active)
same,outcome,[2],inactive
same,outcome,[16],inactive
same,outcome,[3],inactive
same,outcome,[5],inactive
same,outcome,[6],inactive
same,AC50,[8],1.46 µM (active) and 4.82 µM (active) and 4.07 µM (active)
same,outcome,[17],inactive
same,AC50,[11],7.02 µM (active)
same,outcome,[12],inactive
same,outcome,[13],inactive
COc1cnc(OC)n2nc(NS(=O)(=O)c3c(OCC(F)F)cccc3C(F)(F)F)nc12,AC50,[1],0.121 µM (active)
same,outcome,[3],inactive
same,outcome,[4],inactive
same,outcome,[6],inactive
same,outcome,[7],inactive
same,outcome,[8],inactive
same,outcome,[9],inactive
same,outcome,[10],inactive
same,outcome,[17],inactive
same,outcome,[11],inactive
same,outcome,[12],inactive
same,AC50,[14],2.42 µM (active)
CC(Oc1ccc(Cl)cc1Cl)C(=O)O (stereo not given),outcome,[1],inactive
same,outcome,[3],inactive
same,outcome,[4],inactive
same,outcome,[5],inactive
same,outcome,[6],inactive
same,AC50,[8],670 nM (active)
same,outcome,[17],inactive
same,outcome,[11],inactive
same,outcome,[12],inactive
same,outcome,[13],inactive
N#Cc1cc(Br)c(O)c(Br)c1,outcome,[1],inactive
same,outcome,[2],inactive
same,outcome,[3],inactive
same,AC50,[4],20 µM (active)
same,outcome,[5],inactive
same,outcome,[6],inactive
same,AC50,[8],15300 nM (active)
same,outcome,[9],inactive
same,AC50,[10],33.4 µM (active)
same,outcome,[17],inactive
same,outcome,[15],inactive
CN(C)C(=S)SSC(=S)N(C)C,outcome,[18],inactive
same,AC50,[2],3.26 µM (active)
same,AC50,[4],35 µM (active)
same,outcome,[5],inactive
same,outcome,[6],inactive
same,AC50,[8],12.8 nM (active)
same,outcome,[9],inactive
same,outcome,[17],inactive
same,outcome,[14],inactive
Oc1ccccc1-c1ccccc1,AC50,[18],35.2 µM (active)
same,outcome,[2],inactive
same,outcome,[3],inactive
same,AC50,[4],35.9 µM (active)
same,outcome,[5],inactive
same,AC50,[8],53400 nM (active)
same,AC50,[10],20 µM (active)
same,AC50,[11],6.24 µM (active)
same,outcome,[12],inactive
same,outcome,[13],inactive
same,outcome,[14],inactive
same,outcome,[15],inactive
